Jurkat NFkB inh = lowers PMA/ionomycin-induced NF-kB signal in Jurkat cells; PMA/ionomycin-induced NF-kB luciferase reporter, luminescence; 330,000 compounds, 0.53% hits; inhibition, % at 4 µM; in the data active = inhibition above about 50%
Gli-Sufu block = antagonists of Gli-Sufu signaling; Sufu-KO-LIGHT fibroblasts, Gli luciferase reporter luminescence; 340,000 compounds, 0.74% hits; inhibition, % at 5 µM;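 active = inhibition above about 55%, limit read from the data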;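 also: 0% = DMSO-treated cells and 100% = wells with medium but no cells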
697 NFkB inh = lowers PMA/ionomycin-induced NF-kB signal in 697 B cells | 697 B-cell NF-kB luciferase reporter, 16 h | inhibition, % at 4 µM | 330,000 compounds, 0.33% hits | AID 435022; in the data active = inhibition above about 35%
Mdm2 MdmX PPI = human Mdm2/MdmX binding inhibition; O15151+Q00987; SaOS-2 split-luciferase Mdm2/MdmX complementation, luminescence; inhibition, % at 8 µM; 330,000 compounds, 3% hits; AID 485346;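 active = inhibition of at least 50% at 8 µM in the primary screen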
Target sequence (O15151 whole entry, looked up): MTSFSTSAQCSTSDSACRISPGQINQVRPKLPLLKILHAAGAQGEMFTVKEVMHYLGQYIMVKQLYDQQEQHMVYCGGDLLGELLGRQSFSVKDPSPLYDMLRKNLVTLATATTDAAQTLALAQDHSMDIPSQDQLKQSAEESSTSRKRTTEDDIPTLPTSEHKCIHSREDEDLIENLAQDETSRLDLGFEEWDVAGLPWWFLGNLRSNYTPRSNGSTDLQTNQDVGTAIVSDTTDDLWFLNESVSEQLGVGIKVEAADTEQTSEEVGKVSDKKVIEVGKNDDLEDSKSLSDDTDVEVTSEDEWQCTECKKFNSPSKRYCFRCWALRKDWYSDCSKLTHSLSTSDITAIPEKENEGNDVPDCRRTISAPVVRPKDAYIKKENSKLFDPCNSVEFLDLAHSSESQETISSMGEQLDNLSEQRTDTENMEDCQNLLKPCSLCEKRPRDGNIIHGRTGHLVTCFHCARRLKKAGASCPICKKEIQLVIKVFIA
Target sequence (Q00987 whole entry, looked up): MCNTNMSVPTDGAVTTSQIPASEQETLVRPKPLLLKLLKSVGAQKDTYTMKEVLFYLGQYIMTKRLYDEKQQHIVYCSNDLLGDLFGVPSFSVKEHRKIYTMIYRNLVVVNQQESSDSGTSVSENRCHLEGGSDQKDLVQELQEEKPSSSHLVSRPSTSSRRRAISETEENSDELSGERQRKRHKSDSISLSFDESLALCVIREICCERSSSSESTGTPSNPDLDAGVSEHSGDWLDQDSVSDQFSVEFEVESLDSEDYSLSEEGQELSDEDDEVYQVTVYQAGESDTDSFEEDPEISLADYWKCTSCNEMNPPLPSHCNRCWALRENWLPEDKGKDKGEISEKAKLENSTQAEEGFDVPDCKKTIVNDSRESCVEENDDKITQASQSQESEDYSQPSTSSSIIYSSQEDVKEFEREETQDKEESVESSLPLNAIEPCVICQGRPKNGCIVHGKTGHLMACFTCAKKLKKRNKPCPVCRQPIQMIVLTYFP
Beta apoptosis = beta cell apoptosis inhibition; INS-1E cytokine-induced death, ATP luminescence, 48 h; percent of positive-control rescue, neutral wells zero; protection from apoptosis, % (test concentration not listed); 300,000 compounds, 0.8% hits; AID 435005;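 active = Every replicate reaches about 75%, or at least half do and their mean reaches it too, limit read from the data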;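 also: 0% = cytokine-treated negative control wells and 100% = positive control rescue; higher means more ATP so stronger rescue from cytokine killing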
Mdm2-MdmX conf = confirmation of human Mdm2/MdmX interaction inhibitors | shares compounds with Mdm2 MdmX PPI | Mdm2-MdmX binding, luminescent assay | inhibition, % at 8 µM | AID 489028 | 10,000 compounds, 55% hits; in the data active = inhibition above about 40%
Full FLuc ctr = full-length luciferase inhibition in Mdm2/MdmX counter-screen | shares compounds with Mdm2 MdmX PPI | SaOS-2 full-length luciferase counterscreen, luminescence | inhibition, % at 8 µM | 6,200 compounds, 77% hits;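 active = mean inhibition at 8 µM reaching about 37%, which flags the compound as non-specific, limit read from the data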;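 also: p53-null SaOS-2 cells with luciferase driven by a doxycycline-inducible promoter; compound on cells about two nights before reading with doxycycline added after day one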
* marks the source's active call; other numbers are inactive results. An excerpt weighted towards active compounds, which were near 4% of everything screened.

How did COc1ccc(NC(=O)CSc2ccc3ccccc3c2)cc1S(=O)(=O)N1CCCCC1 do in these assays?
Jurkat NFkB inh: 10; Gli-Sufu block: 1; 697 NFkB inh: -4; Mdm2 MdmX PPI: 34; Beta apoptosis: -1

What do the screens show for `O=[N+]([O-])c1ccc2nc(NN=Cc3ccc(O)cc3)sc2c1`?
Gli-Sufu block: -16

How did CC(C)C[C@H](NC(=O)c1[nH]cnc1C(=O)N[C@@H](C)C(=O)OC(C)(C)C)C(=O)OC(C)(C)C do in these assays?
Jurkat NFkB inh: -3; Gli-Sufu block: 3; 697 NFkB inh: -10; Mdm2 MdmX PPI: 63*; Beta apoptosis: 3; Mdm2-MdmX conf: 12

How did Cn1c(C(=O)NCCCN2CCOCC2)cc2c(=O)n(C)c3ccccc3c21 do in these assays?
Jurkat NFkB inh: -14; Gli-Sufu block: 4; 697 NFkB inh: 4; Mdm2 MdmX PPI: 0; Beta apoptosis: 5

How did COc1ccc2[nH]c3c(N4CCN(Cc5ccc6c(c5)OCO6)CC4)ncnc3c2c1 do in these assays?
Jurkat NFkB inh: 20; Gli-Sufu block: -3; 697 NFkB inh: 8; Mdm2 MdmX PPI: 57*; Beta apoptosis: 40; Mdm2-MdmX conf: 19

What do the screens show for `CCOc1ccc(C(=O)N/N=C/c2cc([N+](=O)[O-])cs2)cc1`?
Jurkat NFkB inh: 11; Gli-Sufu block: -25; 697 NFkB inh: 1; Mdm2 MdmX PPI: -1; Beta apoptosis: 1

What do the screens show for `O=C1CC(/C=C/c2ccc([N+](=O)[O-])cc2)=Nc2ccccc2N1`?
Jurkat NFkB inh: -29; Gli-Sufu block: -18; 697 NFkB inh: -5; Mdm2 MdmX PPI: 53*; Beta apoptosis: 4; Mdm2-MdmX conf: 35; Full FLuc ctr: 61*

What do the screens show for `O=C(NCC(c1ccco1)N1CCc2ccccc21)C(=O)Nc1ccccc1F` (centres undefined)?
Jurkat NFkB inh: -4; Gli-Sufu block: -2; 697 NFkB inh: 0; Mdm2 MdmX PPI: 22; Beta apoptosis: -4

How did O=C(O)c1cc(S(=O)(=O)Nc2ccc3c(c2)OCCO3)c(Cl)cc1Cl do in these assays?
Jurkat NFkB inh: -27; Gli-Sufu block: 21; 697 NFkB inh: -20; Mdm2 MdmX PPI: 55*; Beta apoptosis: -4; Mdm2-MdmX conf: 42*; Full FLuc ctr: 67*

How did O=C(CCCN1C(=O)/C(=C\c2ccccc2)SC1=S)N1CCOCC1 do in these assays?
Jurkat NFkB inh: -15; Gli-Sufu block: 4; 697 NFkB inh: -17; Mdm2 MdmX PPI: 51*; Beta apoptosis: -25; Mdm2-MdmX conf: 20

Results for C[C@@H]1CN([C@H](C)CO)C(=O)c2cc(NC(=O)Cc3ccccc3)ccc2O[C@H]1CN(C)Cc1ccc(Oc2ccccc2)cc1 ?
Jurkat NFkB inh: -7; Gli-Sufu block: -4; 697 NFkB inh: 24; Mdm2 MdmX PPI: 73*; Beta apoptosis: 16; Mdm2-MdmX conf: 26

What do the screens show for `CCC/C(C)=N/NC(=O)c1ccccc1O`?
Jurkat NFkB inh: -6; Gli-Sufu block: -7; 697 NFkB inh: 6; Mdm2 MdmX PPI: 14; Beta apoptosis: -2

How did CC(=O)NC(c1cccc([N+](=O)[O-])c1)c1c(OC(C)=O)ccc2ccccc12 (centres undefined) do in these assays?
Jurkat NFkB inh: -7; Gli-Sufu block: 8; 697 NFkB inh: 16; Mdm2 MdmX PPI: 6; Beta apoptosis: 1

What do the screens show for `CCOc1ccc(CNC(=O)C2CCN(c3nnc(C)c4c(C)n(-c5ccc(C)cc5)nc34)CC2)cc1`?
Jurkat NFkB inh: 5; Gli-Sufu block: 10; 697 NFkB inh: -50; Mdm2 MdmX PPI: 87*; Beta apoptosis: 24; Mdm2-MdmX conf: 40*; Full FLuc ctr: 40*

What do the screens show for `Cn1nnnc1Sc1ncnc2scc(-c3cccc(C(F)(F)F)c3)c12`?
Jurkat NFkB inh: 5; Gli-Sufu block: -1; 697 NFkB inh: -68; Mdm2 MdmX PPI: 100*; Beta apoptosis: -2; Mdm2-MdmX conf: 99*; Full FLuc ctr: 53*

How did S=C(c1ccc(-c2ccccc2Cl)o1)N1CCCCC1 do in these assays?
Jurkat NFkB inh: -92; Gli-Sufu block: -64; 697 NFkB inh: -178; Mdm2 MdmX PPI: -160; Beta apoptosis: -5

What do the screens show for `CC1CC=CCC1(CO)CO` (centres undefined)?
Gli-Sufu block: -9

Results for COc1cc2c(cc1OC)CN(S(=O)(=O)c1cccc(F)c1)CC2 ?
Jurkat NFkB inh: -7; Gli-Sufu block: 13; 697 NFkB inh: 5; Mdm2 MdmX PPI: -2; Beta apoptosis: -3

Results for CC(C)CCN1CCN(Cc2nc3c(s2)CCCC3)CC1CCO (centres undefined) ?
Jurkat NFkB inh: 10; Gli-Sufu block: 13; 697 NFkB inh: -21; Mdm2 MdmX PPI: -7; Beta apoptosis: -3

Results for COc1ccc(-c2cc(C#N)nc(Cl)n2)cc1 ?
Jurkat NFkB inh: 9; Gli-Sufu block: -3; 697 NFkB inh: 24; Mdm2 MdmX PPI: 68*; Beta apoptosis: -6; Mdm2-MdmX conf: 34; Full FLuc ctr: 38*

What do the screens show for `O=[N+]([O-])c1cccc2c(N3CCCC3)ccnc12`?
Jurkat NFkB inh: 39; Gli-Sufu block: -3; 697 NFkB inh: 4; Mdm2 MdmX PPI: 52*; Beta apoptosis: 112*; Mdm2-MdmX conf: 26

How did CN(C)c1cccc(NC(=O)c2cccc3ccccc23)c1 do in these assays?
Jurkat NFkB inh: -1; Gli-Sufu block: -6; 697 NFkB inh: 15; Mdm2 MdmX PPI: 10; Beta apoptosis: -4

What do the screens show for `COc1ccc([N+](=O)[O-])cc1NC(=S)NC(NC(=O)C(c1ccccc1)c1ccccc1)C(Cl)(Cl)Cl` (centres undefined)?
Jurkat NFkB inh: 2; Gli-Sufu block: -2; 697 NFkB inh: -4; Mdm2 MdmX PPI: 89*; Beta apoptosis: 36; Mdm2-MdmX conf: 79*; Full FLuc ctr: 29

Results for O=C(Nc1ccc(C(=O)N2CCOCC2)cc1)c1cccc([N+](=O)[O-])c1 ?
Jurkat NFkB inh: 7; Gli-Sufu block: -11; 697 NFkB inh: 11; Mdm2 MdmX PPI: -5; Beta apoptosis: -9

How did C=C(C)CNC(=S)NNC(=O)CCn1c2cc(Cl)ccc2c2ccc(Cl)cc21 do in these assays?
Jurkat NFkB inh: -11; Gli-Sufu block: -3; 697 NFkB inh: 4; Mdm2 MdmX PPI: 13; Beta apoptosis: -3

What do the screens show for `COc1cc(C(=O)Nc2nc(-c3cccs3)cs2)cc(OC)c1OC`?
Jurkat NFkB inh: 6; Gli-Sufu block: 15; 697 NFkB inh: 28; Mdm2 MdmX PPI: 76*; Mdm2-MdmX conf: 28

What do the screens show for `O=C(C[C@H]1C[C@H](C(=O)N2CCCCC2)[C@@]2(CCc3ccccc3)c3[nH]c4ccc(Cl)cc4c3CCN2C1=O)NCc1cccc(C(F)(F)F)c1`?
Gli-Sufu block: -6; 697 NFkB inh: 9; Mdm2 MdmX PPI: 66*; Mdm2-MdmX conf: 61*; Full FLuc ctr: 34

Results for O=C(NCC1CCCO1)c1cc2c([nH]c3ccccc32)c(-c2cccc(Br)c2)n1 (centres undefined) ?
Jurkat NFkB inh: 5; Gli-Sufu block: 15; 697 NFkB inh: 24; Mdm2 MdmX PPI: 62*; Beta apoptosis: 58; Mdm2-MdmX conf: 36; Full FLuc ctr: 63*

Screens from PubChem.
